PubChem BioAssay AID492952 (Southern Research Specialized Biocontainment Screening …, 2010)
About 1,500 (65%) of roughly 2,300 compounds were called active. No rule for the calls is given here. So high a share suggests a set chosen from earlier hits. The list shows a part of the results. Results with a measured potency or affinity are listed apart.

Experiment: replicating M. tuberculosis growth inhibition, dose response, non-replicating M. tuberculosis project, H37Rv (AID 492952);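 also: Mycobacterium tuberculosis grown in culture; growth inhibition read after a week of incubation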
Conditions: series mostly up to 50 µM

| Structure (SMILES) | outcome |
| --- | --- |
| O=C(Nc1cccnc1)c1ccc(-c2ccc(Cl)cc2)o1 | inactive |
| CCOC(=O)c1ccc(N=C2SC(C(=O)Nc3ccc(C(=O)O)cc3)CC(=O)N2Cc2cccs2)cc1 (centres undefined) | inactive |
| COC(=O)C1=C(C(=O)OC)C(c2cc(Cl)ccc2O)c2sc(=O)[nH]c2S1 (centres undefined) | inactive |
| Cc1ccc(SCCC(=O)OCC(=O)NCC2CCCCC2)cc1 | inactive |
| COc1ccccc1NC(=O)CCN1CCN(c2ccc(Cl)cc2)CC1 | inactive |
| CC(/C=C/c1ccco1)=N/NC(=O)c1ccc(C)nc1 | inactive |
| CC(/C=C/c1ccc2c(c1)OCO2)=N/NC(=O)C1COc2ccccc2O1 (centres undefined) | inactive |
| Cn1cccc1/C=N/NC(=O)c1ccco1 | inactive |
| O=C(N/N=C/c1ccc[nH]1)c1cccnc1 | inactive |
| O=C(N/N=C/c1ccc(Br)s1)c1cccnc1 | inactive |
| O=C(N/N=C/c1ccc[nH]1)c1ccc(Cl)cc1 | inactive |
| O=C(O)c1ccc(-n2nc(C(F)(F)F)c3c2CCCC3)cc1 | inactive |
| CCc1cc2c3c(c1)C(C)CC(C)(C)N3C(=O)/C2=C1\SC(=O)NC1=O (centres undefined) | inactive |
| COc1cccc(-c2nc(C=O)cs2)c1 | inactive |
| Cc1cc(C=C2C(=O)N(C)C(=S)N(C)C2=O)c(C)n1-c1cccnc1 | inactive |
| Cc1ccnc(-n2c(C)cc(/C=C3\C(=O)NC(=S)N(C)C3=O)c2C)c1 | inactive |
| CCCCCCCC(=O)NNC(=O)c1ccc(F)cc1 | inactive |
| Cc1ccc(S(=O)(=O)CCC(=O)Nc2nc(-c3ccncc3)cs2)cc1 | inactive |
| CCCCOc1ccc(NC(=O)CN2CCN(Cc3ccccc3)CC2)cc1 | inactive |
| O=C(NN=C1C2CC3CC1CC(Cl)(C3)C2)c1cccs1 | inactive |
| Cc1ccc(NC(=O)C2COc3ccccc3O2)nc1 (centres undefined) | inactive |
| CCC(=O)N/N=C/c1ccc(-c2ccc(Cl)cc2)o1 | inactive |
| Cc1cccc(C)c1N1C(=O)CC(N2CCSCC2)C1=O (centres undefined) | inactive |
| CCCCCCCC(=O)N/N=C(/C)c1c(O)cc(C)oc1=O | inactive |
| Cc1cc(CN(C)C)c(O)c(C2(C)CCCCC2)c1 | inactive |

| Structure (SMILES) | outcome |
| --- | --- |
| COc1ccccc1C(c1nnnn1Cc1ccccc1)N1CCC(C(N)=O)CC1 (centres undefined) | inactive |
| O=C(N/N=C/c1ccc[nH]1)c1ccc2c(c1)OCO2 | inactive |
| O=C(NCc1cccs1)c1ccc(Br)o1 | inactive |
| O=C(CC1CC2CCC1C2)NCc1cccs1 (centres undefined) | inactive |
| Cc1cc(C(=O)N/N=C/c2cccc(Cl)c2Cl)no1 | inactive |
| CC(C)c1cc(C(=O)N/N=C/C=C/c2ccccc2)n[nH]1 | inactive |
| O=C(N/N=C/c1cc(Br)cc(Cl)c1O)c1ccc2c(c1)OCO2 | inactive |
| CC1(CCc2ccc3c(c2)OCO3)NC(=O)c2ccccc2N1 (centres undefined) | inactive |
| CC1=CC(=O)NP(=O)(Oc2ccc3ccccc3c2)N1 (centres undefined) | inactive |
| CC(=O)c1c(C)n(C)c2ccc(OC(=O)c3ccco3)cc12 | inactive |
| Cc1cc2cc(CNC(=O)COc3ccccc3)ccc2n1C | inactive |
| CCN(CC)CCNC(=O)c1[nH]c2ccc(OCc3ccccc3)cc2c1C | inactive |
| CCOc1ccc(-c2ccc(SCC)nn2)cc1 | inactive |
| Oc1ccccc1Nc1nc(NCC2CCCO2)c2ccccc2n1 (centres undefined) | inactive |
| CCCCCCC1CC(C)(C(=O)CNc2nncs2)OC1=O (centres undefined) | inactive |
| Cc1cc2nc(CSc3ccc(Cl)cc3)cc(=O)n2[nH]1 | inactive |
| O=C(c1nnc(-c2ccc(Cl)cc2)o1)C1CCCC1 | inactive |
| Cc1cc(C)c2sc(NC(=O)C3=COCCO3)nc2c1 | inactive |
| CN(C)Cc1ccccc1Sc1ccccc1Br | inactive |
| C(#CCN1CCOCC1)COCc1ccccc1 | inactive |
| CNC(=O)c1[nH]cnc1C(=O)Nc1ccc(Cl)cc1 | inactive |
| COc1ccc(/C(=N/O)C(C)(C)NO)cc1 | inactive |
| CC1COC(=O)C(NNc2ccc(Cl)c(Cl)c2)=N1 (centres undefined) | inactive |
| CCOC(=O)C1CCCN(Cc2ccc(OCc3ccccc3)cc2)C1 (centres undefined) | inactive |
| O=C(NC(=S)NCCc1ccccc1)c1ccccc1 | inactive |

| Structure (SMILES) | outcome |
| --- | --- |
| CC(C)c1ccc(N2C(=O)CC(Sc3ncn[nH]3)C2=O)cc1 (centres undefined) | inactive |
| CC1=NN(C(=O)c2csc(C)c2)C(O)(C(F)(F)F)C1 (centres undefined) | inactive |
| CC1=NN(C(=O)c2csc(C(C)C)c2)C(O)(C(F)(F)F)C1 (centres undefined) | inactive |
| O=C(COC(=O)c1ccc(Br)o1)Nc1ncc([N+](=O)[O-])s1 | inactive |
| Nc1cccn2c(-c3ccc(Cl)cc3)cnc12 | inactive |
| CC1CC(C)CN(CCOCCSc2ccc(Cl)cc2)C1 (centres undefined) | inactive |
| Clc1ccc(CN2C3=NCCCN3c3ccccc32)cc1 | inactive |
| COc1ccc(C(=O)CCS(=O)(=O)c2ccc(C)cc2)cc1OC | inactive |
| O=C1CC(=O)CC(c2ccccc2)C1 | inactive |
| O=C(NCc1nnc(SC/C=C/c2ccccc2)o1)c1ccco1 | inactive |
| CCN1CCC(=NNC(=O)c2ccco2)CC1 | inactive |
| Cc1occc1C(=O)N/N=C/C(Br)=C\c1ccccc1 | inactive |
| O=C(Nc1nnc(COc2ccc(Cl)cc2)s1)c1ccco1 | inactive |
| CC1=NN(C(=O)CCCc2ccccc2)C(O)(C(F)(F)F)C1 (centres undefined) | inactive |
| Cc1cc(C)cc(OC(=O)c2cccnc2)c1 | inactive |
| Cc1n[nH]c(C)c1CCNC(=O)C1CCC(=O)N(Cc2ccccc2F)C1 (centres undefined) | inactive |
| O=C1/C(=C/c2cccs2)COc2ccccc21 | inactive |
| COc1ccc2c3c(cccc13)OCC2=O | inactive |
| S=C1NC2(CCCC2)N=C1c1ccccc1 | inactive |
| CCOC(=O)Nc1cccc(OCC(=O)Nc2ccc(OC)cc2OC)c1 | inactive |
| CCOc1ccc(C(=O)N/N=C(/C)C2C(=O)c3ccccc3C2=O)cc1 | inactive |
| NC(=O)COc1ccc2cc(-c3ccc(F)cc3)c(=O)oc2c1 | inactive |
| CCOc1c(OC(C)=O)ccc(/C=C2\N=C(SCC)SC2=O)c1[N+](=O)[O-] | inactive |
| COc1ccc(-c2nnc(SCC(C)C)o2)cc1 | inactive |
| O=[N+]([O-])c1ccc(CSc2nnc(-c3cccnc3)o2)cc1 | inactive |

| Structure (SMILES) | outcome |
| --- | --- |
| Brc1ccc(CSc2nnc(-c3ccco3)o2)cc1 | inactive |
| Cc1ccc(CSc2nnc(-c3cccnc3)o2)cc1 | inactive |
| O=C1CC(N2CCC(C(=O)N3CCCCC3)CC2)C(=O)N1 (centres undefined) | inactive |
| C#CCSc1nnc(-c2ccc(O)cc2)o1 | inactive |
| CC(C)c1ccc(OCC(=O)NCc2ccccc2)cc1 | inactive |
| O=C(NCc1ccc(F)cc1)c1cnccn1 | inactive |
| Cc1cc(Br)ccc1OCCCCN1CCCCC1 | inactive |
| COc1ccc(Cc2nnc(-c3ccccc3)o2)cc1 | inactive |
| O=C(c1ccc(-c2ccc([N+](=O)[O-])cc2)o1)N1CCN(S(=O)(=O)c2cccs2)CC1 | inactive |
| Cc1ccc2[nH]c3c(c2c1)CCCC3NCCO (centres undefined) | inactive |
| COCCCn1c(=NC(=O)c2ccccc2)c(C#N)cc2c(=O)n3cccc(C)c3nc21 | inactive |
| Cc1cc(Cl)ccc1NNC(=O)c1c(C)noc1C | inactive |
| CCOC(=O)c1sc(NC(=O)CCN2CCOCC2)c(C(=O)OCC)c1C | inactive |
| CCOC(=O)c1ccsc1NC(=O)CCS(=O)(=O)c1ccccc1 | inactive |
| Cc1ccc(Sc2ncccc2N)cc1 | inactive |
| Nc1ccc(Nc2ccccc2)cc1 | inactive |
| CC1(C)CC(=O)C=C(Nc2ccccc2N)C1 | inactive |
| CN(C)/C=C1/C(=O)N(c2ccc([N+](=O)[O-])cc2)N=C1c1ccccc1 | inactive |
| Cc1cc2cc(CNC(=O)C3CCCC3)ccc2n1C | inactive |
| S=C(Nc1ccc2c(c1)OCO2)Nc1ccc2c(c1)OCO2 | inactive |
| CC1(C)Oc2ccc(NC(=O)C3COc4ccccc4O3)cc2O1 (centres undefined) | inactive |
| O=C(c1ccccc1)n1c(=O)c(F)cn(COCCBr)c1=O | inactive |
| O=C(CCc1ccccc1F)N1CCN(c2ccccc2)CC1 | inactive |
| COc1ccc([N+](=O)[O-])c(S(=O)(=O)c2ccc(Cl)cc2)n1 | inactive |
| CCOC(=O)N1CCC(NS(=O)(=O)c2cc3c(cc2Cl)NC(=O)CO3)CC1 | inactive |

| Structure (SMILES) | outcome |
| --- | --- |
| O=C(Nc1ncc2c(n1)-c1ccccc1OC2)c1ccc(F)cc1 | inactive |
| O=C(Nc1sc2c(c1C(=O)O)CCCC2)c1ccc(F)cc1 | inactive |
| O=C(Cc1ccccc1)Nc1ccc(C(=O)NCC2COc3ccccc3O2)cc1 (centres undefined) | inactive |
| O=C(CCc1ccccc1)N/N=C/c1cc(Br)ccc1O | inactive |
| COc1ccc(N/N=C/c2c(C(=O)O)ccc3ccccc23)cc1 | inactive |
| O=C(Nc1nccs1)c1ccc(Br)cc1 | inactive |
| CC(C)c1nnc(NC(=O)c2sc3ccccc3c2Cl)s1 | inactive |
| C=C1Cn2c(nnc2-c2ccc(Cl)cc2)S1 | inactive |
| COc1ccc(N=N/C(=C\O)C(=O)c2ccco2)cc1 | inactive |
| Clc1ccc(Cc2nnc(-c3cccs3)o2)cc1 | inactive |
| COCc1[nH]nc2c1C(c1sccc1C)C(C#N)=C(N)O2 (centres undefined) | inactive |
| O=C(NCc1ccccc1)c1cc2ccccc2oc1=O | inactive |
| O=C(COC(=O)c1cc2ccccc2oc1=O)Nc1ccc(F)cc1F | inactive |
| Cc1cccc(NC(=O)c2cc3ccccc3oc2=O)c1 | inactive |
| Cc1cccc(NC(=O)COC(=O)c2cc3ccccc3oc2=O)c1 | inactive |
| NNC(=O)CNC(=O)C12CC3CC(CC(C3)C1)C2 | inactive |
| COc1ccc2c(c1)C(=C(C#N)C#N)C(=O)N2CCc1ccccc1 | inactive |
| COc1ccc(OC(=O)C(C)N2C(=O)c3ccccc3C2=O)cc1 (centres undefined) | inactive |
| CCN1/C(=C(\O)c2ccccc2)C(=O)c2ccccc2S1(=O)=O | inactive |
| Cc1cccc2nc(CSc3nc4cc([N+](=O)[O-])ccc4s3)cn12 | inactive |
| CC(C)CN1C(=O)CC(Sc2ccccc2C(=O)O)C1=O (centres undefined) | inactive |
| COc1cc(CNC2CCCC2)cc(Cl)c1OCc1ccc(F)cc1 | inactive |
| COc1ccc(CCCC(=O)NCc2ccccc2)cc1C | inactive |
| NC(=O)C1(N2CCCCC2)CCN(C2CC(=O)N(CCc3ccccc3)C2=O)CC1 (centres undefined) | inactive |
